From the supplement of paper PMC12669032

Tests used:
Experiment in all cases: growth AUC relative to DMSO control (median of replicates) (fraction); higher = more growth (less inhibition), active = hit call of the paper
Details in all cases: 20 µM; 24 h;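 active = AUC reduced over 20% with Padj below 0.05 in at least 2 of 3 replicates; inactive = otherwise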
Coprococcus comes = test system: Coprococcus comes
Method in brief: (§1)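 Hourly OD600 readings over 24 h tracked anaerobic gut bacterial monocultures grown at 37 °C in mGAM from OD600 0.05 with 20 µM compound (1% DMSO). After the minimum OD was set to 0, area under the growth curve was normalised to the plate median of solvent-only wells, or to row and column medians on the industrial chemical plate. Values are medians of three biological replicates grown on separate days.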

Escherichia coli ED1a = test system: Escherichia coli ED1a
Method in brief: as §1

Escherichia coli IAI1 = test system: Escherichia coli IAI1
Method in brief: as §1

Eubacterium rectale = test system: Eubacterium rectale
Method in brief: as §1

[1] = test system: Fusobacterium nucleatum subsp. animalis
Method in brief: as §1

Lactobacillus gasseri = test system: Lactobacillus gasseri
Method in brief: as §1

Lactobacillus paracasei = test system: Lactobacillus paracasei
Method in brief: as §1

Odoribacter splanchnicus = test system: Odoribacter splanchnicus
Method in brief: as §1

[2] = test system: Parabacteroides distasonis
Method in brief: as §1

Parabacteroides merdae = test system: Parabacteroides merdae
Method in brief: as §1

Roseburia intestinalis = test system: Roseburia intestinalis
Method in brief: as §1

Streptococcus salivarius = test system: Streptococcus salivarius
Method in brief: as §1

Measured: growth AUC

Oc1cc(Cl)c(Cl)cc1Cl
inactive: Coprococcus comes 0.983 | Escherichia coli ED1a 0.978 | Escherichia coli IAI1 0.938 | Eubacterium rectale 0.97 | [1] 1 | Lactobacillus gasseri 0.843 | Lactobacillus paracasei 0.971 | Odoribacter splanchnicus 1.12 | [2] 0.962 | Parabacteroides merdae 0.927 | Roseburia intestinalis 0.906 | Streptococcus salivarius 0.95

CC(C)(C)C(O)(CCc1ccc(Cl)cc1)Cn1cncn1 (stereo not given)
inactive: Coprococcus comes 1.02 | Escherichia coli ED1a 1.01 | Escherichia coli IAI1 0.991 | Eubacterium rectale 0.879 | [1] 1.05 | Lactobacillus gasseri 1.04 | Lactobacillus paracasei 0.968 | Odoribacter splanchnicus 0.973 | [2] 0.903 | Parabacteroides merdae 0.962 | Roseburia intestinalis 1.1 | Streptococcus salivarius 1.01

CC(C)(C)c1ccc(CCOc2ncnc3ccccc23)cc1
active: [2] 0.795
inactive: Coprococcus comes 0.98 | Escherichia coli ED1a 0.976 | Escherichia coli IAI1 0.973 | Eubacterium rectale 0.905 | [1] 0.887 | Lactobacillus gasseri 0.924 | Lactobacillus paracasei 0.942 | Odoribacter splanchnicus 0.834 | Parabacteroides merdae 0.934 | Roseburia intestinalis 0.901 | Streptococcus salivarius 0.975

CC1=C(C(=O)Nc2ccccc2)SCCO1
inactive: Coprococcus comes 0.998 | Escherichia coli ED1a 1 | Escherichia coli IAI1 1.04 | Eubacterium rectale 1.06 | [1] 1.09 | Lactobacillus gasseri 0.993 | Lactobacillus paracasei 1.04 | Odoribacter splanchnicus 0.985 | [2] 1 | Parabacteroides merdae 1.01 | Roseburia intestinalis 1.08 | Streptococcus salivarius 1.08

CN(C)NC(=O)CCC(=O)O
inactive: Coprococcus comes 0.998 | Escherichia coli ED1a 0.988 | Escherichia coli IAI1 1.01 | Eubacterium rectale 0.926 | [1] 0.956 | Lactobacillus gasseri 1.01 | Lactobacillus paracasei 1.02 | Odoribacter splanchnicus 0.989 | [2] 1.03 | Parabacteroides merdae 1.02 | Roseburia intestinalis 0.953 | Streptococcus salivarius 0.951

COP(=O)(OC)OC(Br)C(Cl)(Cl)Br (stereo not given)
inactive: Coprococcus comes 0.976 | Escherichia coli ED1a 0.991 | Escherichia coli IAI1 1.02 | Eubacterium rectale 0.915 | [1] 0.973 | Lactobacillus gasseri 1.02 | Lactobacillus paracasei 1.01 | Odoribacter splanchnicus 0.937 | [2] 1.06 | Parabacteroides merdae 1.01 | Roseburia intestinalis 1.01 | Streptococcus salivarius 0.956

CCOC(=O)OC1=C(c2cc(C)ccc2C)C(=O)NC12CCC(OC)CC2 (stereo not given)
inactive: Coprococcus comes 0.998 | Escherichia coli ED1a 1.01 | Escherichia coli IAI1 0.983 | Eubacterium rectale 1.01 | [1] 0.965 | Lactobacillus gasseri 0.993 | Lactobacillus paracasei 0.992 | Odoribacter splanchnicus 0.969 | [2] 0.981 | Parabacteroides merdae 1.03 | Roseburia intestinalis 0.995 | Streptococcus salivarius 0.987

O=C(Nc1ccccc1)Nc1cnns1
inactive: Coprococcus comes 0.971 | Escherichia coli ED1a 0.91 | Escherichia coli IAI1 0.884 | Eubacterium rectale 1 | [1] 0.955 | Lactobacillus gasseri 0.925 | Lactobacillus paracasei 1.09 | Odoribacter splanchnicus 0.938 | [2] 0.94 | Parabacteroides merdae 0.955 | Roseburia intestinalis 0.918 | Streptococcus salivarius 0.891

ClC1C(Cl)C(Cl)C(Cl)C(Cl)C1Cl (mixture of isomers)
inactive: Coprococcus comes 1.03 | Escherichia coli ED1a 1.01 | Escherichia coli IAI1 0.981 | Eubacterium rectale 0.936 | [1] 0.966 | Lactobacillus gasseri 1.08 | Lactobacillus paracasei 1 | Odoribacter splanchnicus 0.935 | [2] 1.04 | Parabacteroides merdae 0.949 | Roseburia intestinalis 1.02 | Streptococcus salivarius 0.974

Cc1ccccc1CO[C@@H]1C[C@@]2(C(C)C)CC[C@]1(C)O2 (mixture of isomers)
inactive: Coprococcus comes 1 | Escherichia coli ED1a 1.02 | Escherichia coli IAI1 0.961 | Eubacterium rectale 1.14 | [1] 1.02 | Lactobacillus gasseri 0.96 | Lactobacillus paracasei 1.01 | Odoribacter splanchnicus 1.04 | [2] 0.887 | Parabacteroides merdae 1 | Roseburia intestinalis 0.978 | Streptococcus salivarius 0.97
